What all share (test): PBM; 200 nM protein, PBS
Holding throughout (conditions): dsDNA, one strand shown

Assay [1] addresses HOXB4 (Homo sapiens, UniProt P17483 148-234).
In assay [2] the target is HOXA4 (Homo sapiens, UniProt Q00056 201-287, W262R).
Assay [3] has as its target HOXA2 (Homo sapiens, UniProt O43364 129-215, R185T).
For assay [4], the target named is HOXA4 (Homo sapiens, UniProt Q00056 201-287, R217L).
Assay [5] has as its target HOXB4 (Homo sapiens, UniProt P17483 148-234, V174I).
The target in assay [6] is HOXA2 (Homo sapiens, UniProt O43364 129-215, R185K).
Assay [7] deals with HOXA4 (Homo sapiens, UniProt Q00056 201-287).
The target of assay [8] is HOXA2 (Homo sapiens, UniProt O43364 129-215, Y150S).
The target of assay [9] is HOXA4 (Homo sapiens, UniProt Q00056 201-287, W262F).
In assay [10] the target is HOXA2 (Homo sapiens, UniProt O43364 129-215).
Assay [11] has as its target HOXA7 (Homo sapiens, UniProt P31268 116-202).
Assay [12] deals with HOXB6 (Homo sapiens, UniProt P17509 132-218, K202E).
Assay [13] deals with VAX1 (Homo sapiens, UniProt Q5SQQ9 86-172).
The target of assay [14] is VAX1 (Homo sapiens, UniProt Q5SQQ9 86-172, T142I).
Assay [15] has as its target HOXA7 (Homo sapiens, UniProt P31268 116-202, W177C).
Assay [16] concerns the target VAX1 (Homo sapiens, UniProt Q5SQQ9 86-172, K157R).
The target in assay [17] is HOXB6 (Homo sapiens, UniProt P17509 132-218).
Assay [18] concerns the target HOXD13 (Homo sapiens, UniProt P35453 263-343, T313R).
Assay [19] deals with HOXD13 (Homo sapiens, UniProt P35453 263-343).
Assay [20] concerns the target HOXD13 (Homo sapiens, UniProt P35453 263-343, T313A).
Assay [21] concerns the target HOXC9 (Homo sapiens, UniProt P31274 178-260, K195R).
For assay [22], the target named is HOXC9 (Homo sapiens, UniProt P31274 178-260).
Assay [23] concerns the target HOXC9 (Homo sapiens, UniProt P31274 178-260, R193K).
The target of assay [24] is ALX1 (Homo sapiens, UniProt Q15699 118-204, L144V).
Assay [25] concerns the target ALX1 (Homo sapiens, UniProt Q15699 118-204, L144R).
Assay [26] addresses ALX1 (Homo sapiens, UniProt Q15699 118-204).

Sequence of HOXA4 (Homo sapiens, UniProt Q00056 201-287, W262R) (Q00056 201-287 W262R): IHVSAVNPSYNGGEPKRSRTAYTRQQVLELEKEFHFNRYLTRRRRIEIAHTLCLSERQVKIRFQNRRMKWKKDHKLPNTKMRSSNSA
Sequence of HOXA4 (Homo sapiens, UniProt Q00056 201-287) (Q00056 201-287): as the sequence (Q00056 201-287 W262R) above, with R62W counted along it
Sequence of HOXA2 (Homo sapiens, UniProt O43364 129-215, R185T) (O43364 129-215 R185T): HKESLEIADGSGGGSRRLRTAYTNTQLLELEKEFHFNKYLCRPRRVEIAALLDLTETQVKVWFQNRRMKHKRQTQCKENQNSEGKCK
Sequence of HOXA4 (Homo sapiens, UniProt Q00056 201-287, W262F) (Q00056 201-287 W262F): as the sequence (Q00056 201-287 W262R) above, with R62F counted along it
Sequence of HOXA7 (Homo sapiens, UniProt P31268 116-202) (P31268 116-202): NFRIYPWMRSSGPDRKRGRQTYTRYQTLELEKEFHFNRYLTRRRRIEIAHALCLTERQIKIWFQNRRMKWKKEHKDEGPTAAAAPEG
Sequence of HOXB4 (Homo sapiens, UniProt P17483 148-234, V174I) (P17483 148-234 V174I): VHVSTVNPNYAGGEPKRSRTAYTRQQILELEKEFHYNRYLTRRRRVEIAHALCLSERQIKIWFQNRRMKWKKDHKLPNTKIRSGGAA
Sequence of HOXB4 (Homo sapiens, UniProt P17483 148-234) (P17483 148-234): as the sequence (P17483 148-234 V174I) above, with I27V counted along it
Sequence of HOXA7 (Homo sapiens, UniProt P31268 116-202, W177C) (P31268 116-202 W177C): as the sequence (P31268 116-202) above, with W62C counted along it
Sequence of HOXA2 (Homo sapiens, UniProt O43364 129-215) (O43364 129-215): as the sequence (O43364 129-215 R185T) above, with T57R counted along it
Sequence of HOXA2 (Homo sapiens, UniProt O43364 129-215, Y150S) (O43364 129-215 Y150S): as the sequence (O43364 129-215 R185T) above, with Y22S, T57R counted along it
Sequence of HOXA4 (Homo sapiens, UniProt Q00056 201-287, R217L) (Q00056 201-287 R217L): as the sequence (Q00056 201-287 W262R) above, with R17L, R62W counted along it
Sequence of HOXA2 (Homo sapiens, UniProt O43364 129-215, R185K) (O43364 129-215 R185K): as the sequence (O43364 129-215 R185T) above, with T57K counted along it
Sequence of VAX1 (Homo sapiens, UniProt Q5SQQ9 86-172, T142I) (Q5SQQ9 86-172 T142I): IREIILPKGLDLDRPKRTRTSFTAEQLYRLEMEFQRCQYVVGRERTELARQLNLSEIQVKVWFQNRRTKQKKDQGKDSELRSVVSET
Sequence of VAX1 (Homo sapiens, UniProt Q5SQQ9 86-172, K157R) (Q5SQQ9 86-172 K157R): as the sequence (Q5SQQ9 86-172 T142I) above, with I57T, K72R counted along it
Sequence of HOXD13 (Homo sapiens, UniProt P35453 263-343, T313A) (P35453 263-343 T313A): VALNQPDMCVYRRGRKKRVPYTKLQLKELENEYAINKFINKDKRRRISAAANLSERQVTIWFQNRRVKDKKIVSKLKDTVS
Sequence of VAX1 (Homo sapiens, UniProt Q5SQQ9 86-172) (Q5SQQ9 86-172): as the sequence (Q5SQQ9 86-172 T142I) above, with I57T counted along it
Sequence of HOXB6 (Homo sapiens, UniProt P17509 132-218, K202E) (P17509 132-218 K202E): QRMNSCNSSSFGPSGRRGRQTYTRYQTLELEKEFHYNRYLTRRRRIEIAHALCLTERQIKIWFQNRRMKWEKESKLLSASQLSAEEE
Sequence of ALX1 (Homo sapiens, UniProt Q15699 118-204) (Q15699 118-204): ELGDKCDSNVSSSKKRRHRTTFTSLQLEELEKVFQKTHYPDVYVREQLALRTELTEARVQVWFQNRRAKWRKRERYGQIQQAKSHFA
Sequence of HOXC9 (Homo sapiens, UniProt P31274 178-260) (P31274 178-260): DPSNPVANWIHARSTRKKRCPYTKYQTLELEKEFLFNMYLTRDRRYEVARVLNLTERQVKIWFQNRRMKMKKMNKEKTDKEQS
Sequence of ALX1 (Homo sapiens, UniProt Q15699 118-204, L144V) (Q15699 118-204 L144V): as the sequence (Q15699 118-204) above, with L27V counted along it
Sequence of HOXC9 (Homo sapiens, UniProt P31274 178-260, K195R) (P31274 178-260 K195R): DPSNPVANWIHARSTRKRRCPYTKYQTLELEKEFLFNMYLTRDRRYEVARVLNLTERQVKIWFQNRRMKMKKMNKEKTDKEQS
Sequence of HOXB6 (Homo sapiens, UniProt P17509 132-218) (P17509 132-218): as the sequence (P17509 132-218 K202E) above, with E71K counted along it
Sequence of HOXC9 (Homo sapiens, UniProt P31274 178-260, R193K) (P31274 178-260 R193K): as the sequence (P31274 178-260) above, with R16K counted along it
Sequence of HOXD13 (Homo sapiens, UniProt P35453 263-343, T313R) (P35453 263-343 T313R): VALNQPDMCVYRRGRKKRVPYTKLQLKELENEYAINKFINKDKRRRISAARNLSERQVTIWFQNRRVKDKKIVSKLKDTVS
Sequence of ALX1 (Homo sapiens, UniProt Q15699 118-204, L144R) (Q15699 118-204 L144R): as the sequence (Q15699 118-204) above, with L27R counted along it
Sequence of HOXD13 (Homo sapiens, UniProt P35453 263-343) (P35453 263-343): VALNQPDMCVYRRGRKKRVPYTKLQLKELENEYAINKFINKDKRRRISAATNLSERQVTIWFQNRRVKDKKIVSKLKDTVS

On to CGCCGGGC, for which the binding signal in the assay with HOXB4 [1] was 7.64 upbm affinity estimate (log intensity, higher = more binding, comparable within an allelic series); with HOXA4 [2], 9.72 upbm affinity estimate (log intensity, higher = more binding, comparable within an allelic series); in the assay with HOXA2 [3], 7.33 upbm affinity estimate (log intensity, higher = more binding, comparable within an allelic series); in the assay with HOXA4 [4], 9.76 upbm affinity estimate (log intensity, higher = more binding, comparable within an allelic series); with HOXB4 [5] it was 7.67 upbm affinity estimate (log intensity, higher = more binding, comparable within an allelic series); in the assay with HOXA2 [6], 10.2 upbm affinity estimate (log intensity, higher = more binding, comparable within an allelic series). The binding signal with HOXA4 [7] is 9.84 upbm affinity estimate (log intensity, higher = more binding, comparable within an allelic series); with HOXA2 [8] it was 10.4 upbm affinity estimate (log intensity, higher = more binding, comparable within an allelic series); with HOXA4 [9], 9.99 upbm affinity estimate (log intensity, higher = more binding, comparable within an allelic series); with HOXA2 [10], 7.24 upbm affinity estimate (log intensity, higher = more binding, comparable within an allelic series).

For the sequence ATCATTAC, the binding signal was 13.1 upbm affinity estimate (log intensity, higher = more binding, comparable within an allelic series) in the assay with HOXB4 [1]; 10.4 upbm affinity estimate (log intensity, higher = more binding, comparable within an allelic series) in the assay with HOXA4 [2]; 12 upbm affinity estimate (log intensity, higher = more binding, comparable within an allelic series) with HOXA4 [4]; 13.8 upbm affinity estimate (log intensity, higher = more binding, comparable within an allelic series) in the assay with HOXB4 [5]; 13.6 upbm affinity estimate (log intensity, higher = more binding, comparable within an allelic series) with HOXA4 [7]; 11.2 upbm affinity estimate (log intensity, higher = more binding, comparable within an allelic series) with HOXA4 [9].

Consider ATAATGAC, for which the binding signal with HOXB4 [1] was 12.9 upbm affinity estimate (log intensity, higher = more binding, comparable within an allelic series); in the assay with HOXA4 [2] it was 10.4 upbm affinity estimate (log intensity, higher = more binding, comparable within an allelic series); in the assay with HOXA7 [11], 11.2 upbm affinity estimate (log intensity, higher = more binding, comparable within an allelic series); with HOXB6 [12] it was 9.89 upbm affinity estimate (log intensity, higher = more binding, comparable within an allelic series); with HOXA2 [3], 12.4 upbm affinity estimate (log intensity, higher = more binding, comparable within an allelic series); with HOXA4 [4], 12.1 upbm affinity estimate (log intensity, higher = more binding, comparable within an allelic series). The binding signal with HOXB4 [5] is 13.6 upbm affinity estimate (log intensity, higher = more binding, comparable within an allelic series); in the assay with HOXA2 [6], 13.2 upbm affinity estimate (log intensity, higher = more binding, comparable within an allelic series); with HOXA4 [7], 13.7 upbm affinity estimate (log intensity, higher = more binding, comparable within an allelic series); with VAX1 [13], 12.6 upbm affinity estimate (log intensity, higher = more binding, comparable within an allelic series); with VAX1 [14] it was 12.5 upbm affinity estimate (log intensity, higher = more binding, comparable within an allelic series); with HOXA2 [8] it was 10.8 upbm affinity estimate (log intensity, higher = more binding, comparable within an allelic series). The binding signal in the assay with HOXA7 [15] was 8.74 upbm affinity estimate (log intensity, higher = more binding, comparable within an allelic series); with HOXA4 [9], 11.4 upbm affinity estimate (log intensity, higher = more binding, comparable within an allelic series); in the assay with HOXA2 [10] it was 12.4 upbm affinity estimate (log intensity, higher = more binding, comparable within an allelic series); in the assay with VAX1 [16], 12.3 upbm affinity estimate (log intensity, higher = more binding, comparable within an allelic series); with HOXB6 [17], 11.7 upbm affinity estimate (log intensity, higher = more binding, comparable within an allelic series).

For the sequence CTGGCGGC, the binding signal was 7.3 upbm affinity estimate (log intensity, higher = more binding, comparable within an allelic series) in the assay with HOXB4 [1]; 9.71 upbm affinity estimate (log intensity, higher = more binding, comparable within an allelic series) in the assay with HOXA4 [2]; 8.57 upbm affinity estimate (log intensity, higher = more binding, comparable within an allelic series) with HOXA7 [11]; 7.15 upbm affinity estimate (log intensity, higher = more binding, comparable within an allelic series) with HOXA2 [3]; 9.74 upbm affinity estimate (log intensity, higher = more binding, comparable within an allelic series) in the assay with HOXA4 [4]; 7.49 upbm affinity estimate (log intensity, higher = more binding, comparable within an allelic series) in the assay with HOXB4 [5]. The binding signal with HOXD13 [18] was 9.52 upbm affinity estimate (log intensity, higher = more binding, comparable within an allelic series); with HOXA2 [6], 10.3 upbm affinity estimate (log intensity, higher = more binding, comparable within an allelic series); in the assay with HOXD13 [19], 9.59 upbm affinity estimate (log intensity, higher = more binding, comparable within an allelic series); with HOXA4 [7], 9.58 upbm affinity estimate (log intensity, higher = more binding, comparable within an allelic series); in the assay with HOXD13 [20], 9.5 upbm affinity estimate (log intensity, higher = more binding, comparable within an allelic series); with HOXA2 [8], 10.5 upbm affinity estimate (log intensity, higher = more binding, comparable within an allelic series). Moreover, the binding signal with HOXA7 [15] is 8.35 upbm affinity estimate (log intensity, higher = more binding, comparable within an allelic series); with HOXA4 [9], 9.86 upbm affinity estimate (log intensity, higher = more binding, comparable within an allelic series); with HOXA2 [10] it was 7.36 upbm affinity estimate (log intensity, higher = more binding, comparable within an allelic series).

For ATTTGAAC, the binding signal in the assay with HOXB4 [1] is 9.93 upbm affinity estimate (log intensity, higher = more binding, comparable within an allelic series); with HOXC9 [21], 10.9 upbm affinity estimate (log intensity, higher = more binding, comparable within an allelic series); with HOXB4 [5] it was 9.93 upbm affinity estimate (log intensity, higher = more binding, comparable within an allelic series); with HOXC9 [22], 10.8 upbm affinity estimate (log intensity, higher = more binding, comparable within an allelic series); in the assay with HOXC9 [23] it was 11 upbm affinity estimate (log intensity, higher = more binding, comparable within an allelic series).

Consider ATTCATTA, for which the binding signal with HOXB4 [1] was 13.1 upbm affinity estimate (log intensity, higher = more binding, comparable within an allelic series); in the assay with HOXA4 [2], 10.5 upbm affinity estimate (log intensity, higher = more binding, comparable within an allelic series); with HOXA4 [4], 12.1 upbm affinity estimate (log intensity, higher = more binding, comparable within an allelic series); with HOXB4 [5], 13.7 upbm affinity estimate (log intensity, higher = more binding, comparable within an allelic series); with HOXA4 [7], 13.7 upbm affinity estimate (log intensity, higher = more binding, comparable within an allelic series); in the assay with HOXA4 [9], 11.6 upbm affinity estimate (log intensity, higher = more binding, comparable within an allelic series).

In the case of GGCCCCCA, the binding signal with HOXB4 [1] is 7.76 upbm affinity estimate (log intensity, higher = more binding, comparable within an allelic series); with HOXA4 [2] it was 9.68 upbm affinity estimate (log intensity, higher = more binding, comparable within an allelic series); in the assay with HOXA4 [4], 9.68 upbm affinity estimate (log intensity, higher = more binding, comparable within an allelic series); with HOXB4 [5], 7.77 upbm affinity estimate (log intensity, higher = more binding, comparable within an allelic series); in the assay with ALX1 [24], 6.64 upbm affinity estimate (log intensity, higher = more binding, comparable within an allelic series); with ALX1 [25], 6.56 upbm affinity estimate (log intensity, higher = more binding, comparable within an allelic series). For the same sequence, the binding signal with HOXA4 [7] was 9.71 upbm affinity estimate (log intensity, higher = more binding, comparable within an allelic series); with ALX1 [26], 6.65 upbm affinity estimate (log intensity, higher = more binding, comparable within an allelic series); in the assay with HOXA4 [9] it was 9.82 upbm affinity estimate (log intensity, higher = more binding, comparable within an allelic series).

On to ACCGTGCC, for which the binding signal is 7.42 upbm affinity estimate (log intensity, higher = more binding, comparable within an allelic series) in the assay with HOXB4 [1]; 8.5 upbm affinity estimate (log intensity, higher = more binding, comparable within an allelic series) with HOXA7 [11]; 7.71 upbm affinity estimate (log intensity, higher = more binding, comparable within an allelic series) in the assay with HOXB4 [5]; 8.5 upbm affinity estimate (log intensity, higher = more binding, comparable within an allelic series) with HOXA7 [15].

For ATAATGAT, the binding signal in the assay with HOXB4 [1] was 13.2 upbm affinity estimate (log intensity, higher = more binding, comparable within an allelic series); with HOXA4 [2] it was 10.6 upbm affinity estimate (log intensity, higher = more binding, comparable within an allelic series); with HOXA2 [3] it was 12.1 upbm affinity estimate (log intensity, higher = more binding, comparable within an allelic series); with HOXA4 [4], 12.2 upbm affinity estimate (log intensity, higher = more binding, comparable within an allelic series); with HOXB4 [5], 13.8 upbm affinity estimate (log intensity, higher = more binding, comparable within an allelic series); with HOXA2 [6], 13.1 upbm affinity estimate (log intensity, higher = more binding, comparable within an allelic series). The binding signal with HOXA4 [7] was 13.9 upbm affinity estimate (log intensity, higher = more binding, comparable within an allelic series); with VAX1 [14] it was 12.3 upbm affinity estimate (log intensity, higher = more binding, comparable within an allelic series); with HOXA2 [8], 10.9 upbm affinity estimate (log intensity, higher = more binding, comparable within an allelic series); with HOXA4 [9] it was 11.5 upbm affinity estimate (log intensity, higher = more binding, comparable within an allelic series); in the assay with HOXA2 [10], 12.1 upbm affinity estimate (log intensity, higher = more binding, comparable within an allelic series).

These data come from article PMC11006913.
